15 compounds from PubChem BioAssay (NCATS) can be followed below.

In general, viability refers to a read-out of living cells in per cent, often relative to untreated cells.

Molecules are shown by their SMILES. “And” between values parts separate entries of the source, which are not always exact repeats. Equal values may be shown once. Inconclusive results are not listed. Values without a mark were called inactive. The source made the active and inactive calls. Calls come from the whole dose curve; as a rule, active = well fitted curve in the direction sought with a large enough effect; inconclusive = small, poorly fitted or top-dose-only effect, or another doubt; inactive = no such curve, though single readings can be large; an effect the other way counts as inactive or inconclusive.

The target of test [1] is Cellular tumor antigen p53 (Homo sapiens) (UniProt P04637). In words: Primary qHTS for small molecule compounds that upregulate eGFP-tagged delta133p53alpha (in N-terminal) cells. (AID 2060322).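 For activation: series mostly up to about 56 µM; 0% = DMSO vehicle and 100% = reference activator.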 Note: nearly all actives have a fitted effect of over 75% in size. Note: potency is the fitted concentration of half-maximal effect. Conditions: NCI-H358 eGFP-delta133p53alpha fluorescence, 24 h; activation: hits give high values. The procedure, abridged: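 NCI-H358 cells pre-induced 24 h with 10 ng/ml doxycycline to express N-terminal eGFP-delta133p53alpha, then dosed 24 h at 37C without doxycycline; fixed, Hoechst-stained, GFP intensity by laser scanning cytometry, normalized to DMSO (0%) and 57.5 uM 5-azacytidine (100%).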
Chain of Cellular tumor antigen p53 (Homo sapiens) (P04637 whole entry, looked up): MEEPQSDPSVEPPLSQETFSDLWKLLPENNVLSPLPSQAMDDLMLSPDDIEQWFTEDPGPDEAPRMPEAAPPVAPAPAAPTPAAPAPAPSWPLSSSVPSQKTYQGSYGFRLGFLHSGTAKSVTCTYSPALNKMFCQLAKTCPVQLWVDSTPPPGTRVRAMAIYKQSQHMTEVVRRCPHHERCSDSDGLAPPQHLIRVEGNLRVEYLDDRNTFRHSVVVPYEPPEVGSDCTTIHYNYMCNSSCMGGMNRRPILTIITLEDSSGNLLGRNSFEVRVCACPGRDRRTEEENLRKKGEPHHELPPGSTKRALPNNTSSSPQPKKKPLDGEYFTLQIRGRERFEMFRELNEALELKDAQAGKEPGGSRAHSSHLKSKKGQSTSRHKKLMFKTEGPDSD
Background: In qHTS, concentration-response curves come from the screen itself.

The target in test [2] is Aldehyde dehydrogenase, mitochondrial (Homo sapiens) (UniProt P05091). In words: qHTS for Inhibitors of the Aldehyde Dehydrogenase Family (ALDH2) Primary screen (AID 2061308).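 Note: plate controls were vehicle for no effect and reference inhibitor for full effect; nearly all actives have a fitted effect of over 55% in size.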
The target in test [3] is Retinaldehyde dehydrogenase 3 (Homo sapiens) (UniProt P47895). The experiment in a line: qHTS for Inhibitors of the Aldehyde Dehydrogenase Family (ALDH1A3) Primary screen (AID 2061315).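 Note: plate controls were DMSO vehicle for no effect and reference inhibitor for full effect.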
The nature of test [4]: BET inhibitor-based combinations targeting novel dependencies in MECOM-rearranged (r) AML: SET-2 cell line (AID 2202231).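 For viability: plate controls were DMSO treated cells for no effect and wells without cells for full effect.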 Note: nearly all actives have a fitted effect of over 35% in size. Note: potency is the fitted concentration of half-maximal effect. Conditions: SET-2 AML cells viability, CellTiter-Glo luminescence, 48 h; viability: hits give low values, concentration not given here. The procedure, abridged:
(§1)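 A 48 hr incubation preceded viability reading by CellTiter-Glo, with 15 min room-temperature development. Dose series had 11 points; normalization used DMSO and empty wells; AUC was computed and mean-centered per line as Z-AUC.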
A general note: Cellular ATP, detected with luciferase, serves as a proxy for viable cell number.

Test [5] can be described thus: BET inhibitor-based combinations targeting novel dependencies in MECOM-rearranged (r) AML: OCI-AML3 cell line (AID 2202232). Note: nearly all actives have a fitted effect of over 35% in size. Note: potency is the fitted concentration of half-maximal effect. Conditions: Potency: OCI-AML3 viability. The procedure, abridged:
as §1

A short description of test [6]: BET inhibitor-based combinations targeting novel dependencies in MECOM-rearranged (r) AML: MV-4-11 cell line (AID 2202233). Note: nearly all actives have a fitted effect of over 45% in size. Note: potency is the fitted concentration of half-maximal effect. The method, boiled down: (§2)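 Each compound is tested in an 11-point concentration series against 500 seeded cells/well for 48 hr. The luminescent viability signal is normalized to DMSO and blank wells, then reduced to AUC and a cell-line-centred Z-AUC.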

The nature of test [7]: BET inhibitor-based combinations targeting novel dependencies in MECOM-rearranged (r) AML: HNT-34 cell line (AID 2202234). Note: nearly all actives have a fitted effect of over 35% in size. Note: potency is the fitted concentration of half-maximal effect. The method, boiled down:
as §2

Test [8] in a line: BET inhibitor-based combinations targeting novel dependencies in MECOM-rearranged (r) AML: UCSD-AML1 cell line (AID 2202235). Note: nearly all actives have a fitted effect of over 40% in size. Note: potency is the fitted concentration of half-maximal effect. The method, boiled down:
as §2

Test [9] can be described thus: BET inhibitor-based combinations targeting novel dependencies in MECOM-rearranged (r) AML: AML-191 cell line (AID 2202236; note: nearly all actives have a fitted effect of over 35% in size; note: potency is the fitted concentration of half-maximal effect). The method, boiled down:
as §1

The nature of test [10]: BET inhibitor-based combinations targeting novel dependencies in MECOM-rearranged (r) AML: AML-194 cell line (AID 2202237; note: nearly all actives have a fitted effect of over 40% in size; note: potency is the fitted concentration of half-maximal effect). The procedure, abridged:
as §1

Consider `CN1C(=O)N[C@@H](Cc2c[nH]c3c(Cl)cccc23)C1=O`, for which the activation in [1] was -25.9%. Further, the Potency result in test [2], in test [3], in test [5], in test [6], in [7] and in test [8] was “inactive” in each case. Further, the Potency entry in [9] and in test [10] was “inactive” throughout. Further, in test [4], the viability was 110%.
`CCOc1cc2ncc(C#N)c(Nc3ccc(OCc4ccccn4)c(Cl)c3)c2cc1NC(=O)/C=C/CN(C)C`: the Potency in [1] is 9.28 µM (active); in [4], 4680 nM (active); in test [5], 5900 nM (active); in [6] it was 2090 nM (active); in test [7] it was 1320 nM (active); in test [8] it was 3720 nM (active). Besides, the Potency in test [9] and in test [10] was 5250 nM (active) throughout. The Potency entry in test [2] and in test [3] was “inactive” each time.
Regarding `CCCCN(CCCC)C(=O)CN1C[C@H](c2ccc3c(c2)OCO3)[C@@H](C(=O)O)[C@@H]1c1ccc(OC)cc1`, the activation in test [1] is -2.39% and -6.46%. Moreover, the Potency entry in [2], in [3], in test [5], in test [6], in test [8] and in [9] was “inactive” in each case. Besides, the viability in [4] was 107%.
On to `COc1cc(Nc2c(C#N)cnc3cc(OCCCN4CCN(C)CC4)c(OC)cc23)c(Cl)cc1Cl`, for which the Potency in test [1] was 30.9 µM (active) and 23.9 µM (active); in [4], 16600 nM (active); in [5] it was 6610 nM (active); in test [6] it was 3320 nM (active); in test [7] it was 590 nM (active); in [8], 8330 nM (active). Besides, in test [10], the Potency is 7420 nM (active). In addition, the Potency result in [2] and in test [3] was “inactive” in each case.
Regarding `CC(C)c1noc(N2CCC(COc3ccc(-c4ccc(S(C)(=O)=O)cc4)nc3)CC2)n1`, in [1], the activation was -0.134% and -12.9%. Further, the Potency result in [2], in [3], in test [7], in test [8] and in test [10] was “inactive” each time. For the same compound, the Potency in [4] was 11800 nM (active); in [5], 4680 nM (active); in test [6], 2350 nM (active).
For `CCCC(CCC)C(=O)Nc1ccn([C@@H]2O[C@H](CO)[C@@H](O)C2(F)F)c(=O)n1`, in test [1], the activation is -16.2%. Besides, the Potency entry in test [2] and in [3] was “inactive” in each case. Further, the Potency is 3720 nM (active) in [4]; 934 nM (active) in test [5]; 1050 nM (active) in [6]; 4680 nM (active) in test [7]; 4170 nM (active) in test [8]; 2350 nM (active) in test [9]. In addition, in test [10], the Potency was 2630 nM (active).
Consider `Cn1cc(-c2ccc(S(=O)(=O)n3ccc(/C=C/C(=O)Nc4ccccc4N)c3)cc2)cn1`, for which the Potency in [1] was 19 µM (active); in test [4] it was 1860 nM (active); in test [5], 1180 nM (active); in test [6] it was 1180 nM (active); in test [7] it was 1050 nM (active); in [8], 1180 nM (active). The Potency in [9] is 833 nM (active); in test [10], 1050 nM (active). Further, the Potency result in [2] and in [3] was “inactive” throughout.
Consider `C[C@@H](Oc1cc(-c2cnn(C3CCNCC3)c2)cnc1N)c1c(Cl)ccc(F)c1Cl`, for which the activation in test [1] is -17.6%. The Potency entry in test [2] and in test [3] was “inactive” each time. The Potency is 10500 nM (active) in test [4]; 5900 nM (active) in test [5]; 2350 nM (active) in test [6]; 1180 nM (active) in test [7]; 1660 nM (active) in test [8]; 1180 nM (active) in test [9]. In [10], the Potency was 1480 nM (active).
Consider `COc1cc(OC)c(/C=C/S(=O)(=O)Cc2ccc(OC)c(NCC(=O)O)c2)c(OC)c1`, for which the activation in test [1] is 17.9%. In addition, the Potency result in test [2] and in [3] was “inactive” in each case. Besides, the Potency in [4] is 296 nM (active); in [5] it was 209 nM (active); in test [6], 263 nM (active); in test [7] it was 166 nM (active); in [8], 263 nM (active); in test [10], 263 nM (active).
Take `NC(=O)c1ccccc1Nc1ccnc(Nc2cccc(O)c2)n1`: the Potency in test [1] is 30.1 µM (active); in [4] it was 5900 nM (active); in test [5] it was 18600 nM (active); in test [6], 662 nM (active); in test [8], 1660 nM (active); in test [9] it was 5250 nM (active). For the same compound, the Potency result in test [2] and in test [3] was “inactive” in each case.
With `Cc1cn(CCN2CCN(c3ccccc3-c3cc(C#N)cc(C(=O)NCCCN4CCCC4)c3)CC2)c2ccccc12`, in [1], the activation is 15.8%. For the same compound, the Potency entry in [2] and in test [3] was “inactive” each time. For the same compound, the Potency in test [4] was 23500 nM (active); in test [5], 18600 nM (active); in test [6], 20900 nM (active); in [7], 18600 nM (active); in test [9] it was 18600 nM (active); in test [10], 18600 nM (active).
In the case of `CCCS(=O)(=O)Nc1ccc(F)c(C(=O)c2c[nH]c3ncc(-c4ccc(Cl)cc4)cc23)c1F`, the activation in test [1] was 15.9% and 18.8%. Moreover, the Potency result in test [2], in [3], in test [5] and in [10] was “inactive” throughout. Further, the viability in test [4] was 117%. The Potency in test [6] is 33200 nM (active); in test [7], 14800 nM (active).
As for `C=CC(=O)Nc1cccc(Oc2nc(Nc3ccc(N4CCN(C)CC4)cc3)ncc2Cl)c1`, the Potency in test [1] was 9.68 µM (active) and 13.5 µM (active); in test [4], 14800 nM (active); in test [5], 7420 nM (active); in [6], 1860 nM (active); in test [7] it was 2350 nM (active); in test [9], 5900 nM (active). The Potency in test [10] was 5250 nM (active). Also, the Potency result in [2] and in [3] was “inactive” in each case.
As for `OCCCNc1cc(-c2ccnc(Nc3cccc(Cl)c3)n2)ccn1`, the Potency is 172 nM (active) and 301 nM (active) in [1]; 132 nM (active) in [4]; 118 nM (active) in [5]; 132 nM (active) in test [6]; 132 nM (active) in [7]; 83.3 nM (active) in test [8]. Moreover, the Potency is 93.4 nM (active) in test [9] and 332 nM (active) in test [10]. For the same compound, the Potency result in [2] and in [3] was “inactive” each time.
With `Cc1ccc(-c2ccc3ncc4c(c3n2)n(C2CCN(C(=O)[C@H](C)O)CC2)c(=O)n4C)cn1`, the Potency in [1] is 12 µM (active); in test [4], 166 nM (active); in test [5], 296 nM (active); in [6] it was 209 nM (active); in test [7] it was 263 nM (active); in test [8] it was 93.4 nM (active). The Potency in test [10] was 417 nM (active). Moreover, the Potency entry in [2] and in test [3] was “inactive” each time.
